Screens from PubChem BioAssay.
The list is not random: actives were taken first. Their share in the collection is about 5.3%.
VACV mCherry inh: inhibitors of vaccinia virus infection (mCherry reporter signal) | Vaccinia virus mCherry reporter infection, fluorescence | Potency, µM (series often up to 36.5 µM), actives largely listed as inhibitors | 310,000 compounds, 0.63% hits | AID 720579; calls by dose curve; tested in A549 cells; also: nearly all actives have a fitted effect of over 35% in size
Vaccinia Venus: inhibitors of vaccinia virus (Venus reporter) | Vaccinia virus Venus reporter expression, fluorescence | Potency, µM (highest dose often 36.5 µM), usual class: inhibitors | 330,000 compounds, 0.46% hits; calls by dose curve; tested in A549 cells; also: nearly all actives have a fitted effect of over 30% in size
FMDV inh: blocks foot and mouth disease virus. 410,000 compounds, 1.2% hits. AID 1159524. FMDV antiviral cell-based qHTS. Potency, µM (top dose mostly 57.9 µM), hits mostly inhibitors; calls by dose curve; tested in HEK293T cells; also: read-out not given here; nearly all actives have a fitted effect of over 45% in size
MARV entry inh: Marburg virus entry inhibition; Marburg virus pseudotyped entry inhibition, cell reporter; Potency, µM (highest dose often 37.8 µM), most hits filed as inhibitors; 300,000 compounds, 1.8% hits; AID 540276; calls by dose curve; tested in HEK293 cells
HCV inh: inhibitors of hepatitis C virus infection | Huh7.5.1 HCVcc-Cre infection, luciferase reporter, 44 h | Potency, µM (series often up to 41.8 µM), most hits filed as inhibitors | 340,000 compounds, 3.4% hits; active = well fitted inhibition curve with a large enough effect; inconclusive = small, poorly fitted or top-dose-only effect, or another doubt; inactive = no such curve, though single readings can be large or run the other way
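Compounds are dispensed onto cells plated 4 h earlier at 1,000 per well, with HCVcc-Cre virus (about 0.5 moi) added next. Following 44 h of culture, luminescent signal is measured for 15 sec after 15 min with substrate at room temperature.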
Lassa entry inh: Lassa virus entry inhibition; Lassa virus pseudotype entry inhibition, cell reporter; Potency, µM (titrated, usually from 37.9 µM), most hits filed as inhibitors; 300,000 compounds, 1.2% hits; AID 540256; calls by dose curve; tested in HEK293 cells; also: nearly all actives have a fitted effect of over 50% in size
A number is an active result; [ ] = dose if it differs, or a comment.

Results for COc1ccc2nc(SCC(=O)NC3CCCCC3)[nH]c2c1 ?
VACV mCherry inh: inactive; Vaccinia Venus: inactive; FMDV inh: inactive; MARV entry inh: inconclusive; HCV inh: inactive; Lassa entry inh: inconclusive

What do the screens show for `COc1cccc(N2CCN(c3c4c(nc5ncnn35)CCC4)CC2)c1`?
FMDV inh: 14.1µM; MARV entry inh: inactive; HCV inh: inconclusive; Lassa entry inh: inactive

How did C=CC[C@H](CC(=O)N(CCO)Cc1ccccc1)C(=O)N[C@H](COC(=O)[C@@H](CC=C)Cc1ccc(F)cc1)Cc1ccccc1 do in these assays?
VACV mCherry inh: inconclusive; Vaccinia Venus: inconclusive; FMDV inh: inconclusive; HCV inh: 10µM

What do the screens show for `CNc1ccc(/C=C/c2ccccc2)cc1`?
VACV mCherry inh: inactive; Vaccinia Venus: inactive

Results for O=C1CSC(c2nn(-c3ccccc3)cc2-c2cc3ccccc3oc2=O)N1Cc1ccco1 (stereo not given) ?
VACV mCherry inh: inactive; Vaccinia Venus: inactive; MARV entry inh: inconclusive; HCV inh: inconclusive; Lassa entry inh: inconclusive

How did Cc1cccn2c(=O)c3cc(C(=O)NC4CCCC4)c(=N)n(Cc4ccc(F)cc4)c3nc12 do in these assays?
VACV mCherry inh: inactive[7.34 µM]; Vaccinia Venus: inactive[7.34 µM]; FMDV inh: inactive; HCV inh: 11µM

Results for CNc1nc(-c2ccc3c(c2)CCN3C(=O)c2ccccc2F)cs1 ?
VACV mCherry inh: inactive; Vaccinia Venus: inactive; FMDV inh: inactive; HCV inh: 11µM

What do the screens show for `NC(=S)NN=C1c2ccccc2-c2ccccc21`?
FMDV inh: inconclusive; HCV inh: 6.3µM

Results for Cc1cc(-c2ccnc(-n3ncc(C(=O)N4CCCCC4c4cccnc4)c3C3CC3)n2)c(C)s1 (stereo not given) ?
VACV mCherry inh: inactive; Vaccinia Venus: inactive; FMDV inh: inactive

Results for Cc1nn(S(=O)(=O)c2ccc(F)cc2)c(C)c1S(=O)(=O)N1CCCCC1 ?
VACV mCherry inh: inactive; Vaccinia Venus: inactive; FMDV inh: inactive; MARV entry inh: inactive; HCV inh: inactive; Lassa entry inh: inactive

What do the screens show for `C/C(CC1CC(COCC(C)C)OC1=O)=N\NC(N)=S` (stereo not given)?
VACV mCherry inh: inactive; Vaccinia Venus: inconclusive; FMDV inh: inactive; MARV entry inh: inactive; HCV inh: inactive; Lassa entry inh: inactive

How did CCCC(c1nnnn1C(C)(C)CC)N(Cc1ccco1)Cc1cc2ccc(OC)cc2[nH]c1=O (stereo not given) do in these assays?
VACV mCherry inh: inconclusive; Vaccinia Venus: inconclusive; FMDV inh: inactive; MARV entry inh: 12.6µM; HCV inh: inconclusive; Lassa entry inh: inconclusive

Results for Cc1ccc(C(=O)OCC(=O)Nc2nc(-c3ccccc3)cs2)cc1NC(=O)c1ccco1 ?
VACV mCherry inh: inconclusive; Vaccinia Venus: inconclusive; FMDV inh: 25µM; MARV entry inh: inconclusive; HCV inh: 11µM; Lassa entry inh: inconclusive

How did CNC(=S)N(Cc1cccs1)Cc1cc2cc(OC)ccc2[nH]c1=O do in these assays?
VACV mCherry inh: inactive; Vaccinia Venus: inactive; FMDV inh: inconclusive; MARV entry inh: inconclusive; HCV inh: inactive; Lassa entry inh: inactive

Results for COc1ccc(C(C(=O)NC(C)(C)C)N(CCc2ccccc2)C(=O)CCC(=O)Nc2cc(C)on2)cc1 (stereo not given) ?
VACV mCherry inh: inactive; Vaccinia Venus: inactive; FMDV inh: inactive; MARV entry inh: 8.91µM; HCV inh: inactive; Lassa entry inh: inactive

Results for CCOc1ccc2nc(N3CCCC(C(=O)NCCCN4C(C)CCCC4C)C3)sc2c1 (stereo not given) ?
VACV mCherry inh: inactive; Vaccinia Venus: inactive; FMDV inh: inactive; MARV entry inh: inconclusive; HCV inh: 2.51µM; Lassa entry inh: inactive

Results for Cc1cc(C)cc(NC(=O)COCc2cc(-c3ccc4c(c3)OCO4)on2)c1 ?
VACV mCherry inh: inactive; Vaccinia Venus: inactive; FMDV inh: inactive; Lassa entry inh: inactive

Results for CN(C)S(=O)(=O)c1ccc(Cl)c(NC(=O)CSc2nc3c(cc2C#N)C(=O)CC(C)(C)C3)c1 ?
VACV mCherry inh: inactive; Vaccinia Venus: inactive; FMDV inh: inconclusive; MARV entry inh: inactive; HCV inh: inactive; Lassa entry inh: inconclusive

How did COc1ccc(S(=O)(=O)N(Cc2ccco2)Cc2cc3ccccc3[nH]c2=O)cc1 do in these assays?
VACV mCherry inh: inactive; Vaccinia Venus: inactive; FMDV inh: inconclusive; MARV entry inh: inconclusive; HCV inh: 14.1µM; Lassa entry inh: inconclusive

What do the screens show for `COc1ccc(-c2cc(-c3ccccc3)[n+](C)c(-c3ccccc3)c2)cc1`?
VACV mCherry inh: inactive; Vaccinia Venus: inactive; FMDV inh: inconclusive; MARV entry inh: 6.3µM; HCV inh: inconclusive; Lassa entry inh: inconclusive

Results for COCCNC(=O)c1ccc2c(c1)N(Cc1ccc(C(F)(F)F)cc1)C(=O)c1ccccc1S2 ?
VACV mCherry inh: inactive; Vaccinia Venus: inactive; FMDV inh: inconclusive; MARV entry inh: inconclusive; Lassa entry inh: inactive

What do the screens show for `CCn1c(SCC(=O)Nc2nc(-c3ccccc3)cs2)nnc1-c1ccccc1O`?
Vaccinia Venus: inconclusive; FMDV inh: 35µM; MARV entry inh: inconclusive; HCV inh: 11µM; Lassa entry inh: inconclusive

What do the screens show for `COc1ccc(Nc2nc(Nc3ccc(OC)cc3OC)nc(N3CCN(C)CC3)n2)c(OC)c1`?
VACV mCherry inh: inactive; Vaccinia Venus: inactive; FMDV inh: inconclusive; MARV entry inh: inconclusive; HCV inh: 1µM; Lassa entry inh: inconclusive

What do the screens show for `CC(C)OC(=O)[C@H]1O[C@H](CCCCOCc2ccccc2)[C@@H](C)[C@H]2O[C@H]21`?
MARV entry inh: inactive; Lassa entry inh: inconclusive

How did CCOC(=O)c1c(-c2ccccc2)csc1NC(=O)C(C)NCCCN1CCOCC1 (stereo not given) do in these assays?
VACV mCherry inh: inactive; Vaccinia Venus: inactive; FMDV inh: inactive; MARV entry inh: inconclusive; HCV inh: 10µM; Lassa entry inh: inconclusive

Results for COc1ccc(OC)c([C@@H]2C(C#N)=C(N)Oc3cc(C)[nH]c(=O)c32)c1 ?
MARV entry inh: inactive

Results for CCOC(=O)c1c(NC(C)=O)sc2c(OCC(O)CNC(C)(C)C)c(Br)ccc12 (stereo not given) ?
FMDV inh: inactive; HCV inh: 4.5µM

Results for COc1cc([C@H]2C[C@H](C(F)(F)F)n3ncc(C(=O)O)c3N2)cc(OC)c1OC ?
MARV entry inh: inactive

Results for CCOc1ccc2nc(SCC(=O)NC3CCCCC3)[nH]c2c1 ?
VACV mCherry inh: inactive; Vaccinia Venus: inactive; FMDV inh: inactive; MARV entry inh: 10µM; HCV inh: inactive; Lassa entry inh: inactive

What do the screens show for `CC(C)Oc1cccc(C(=O)Nc2ccc3oc(-c4ccccc4)nc3c2)c1`?
VACV mCherry inh: inactive; Vaccinia Venus: inactive; FMDV inh: inactive; Lassa entry inh: inactive

How did CC(C)=CCC12Oc3cc(O)ccc3C1(O)Oc1cc(O)c([C@H]3C=C(C)CC(c4ccc(O)cc4O)[C@H]3C(=O)c3ccc(O)cc3O)c(O)c1C2=O (stereo not given in full) do in these assays?
VACV mCherry inh: inactive; Vaccinia Venus: inactive; FMDV inh: inactive; HCV inh: 13µM

How did Cc1ccccc1NC(=O)C1CCN(S(=O)(=O)c2ccc3c(c2)NC(=O)C(C)S3)CC1 (stereo not given) do in these assays?
VACV mCherry inh: inactive; Vaccinia Venus: inactive; FMDV inh: inactive; MARV entry inh: inactive; HCV inh: inactive; Lassa entry inh: inactive

Results for Cc1ccccc1OCCCC(=O)Nc1nccs1 ?
VACV mCherry inh: inactive; Vaccinia Venus: inactive; MARV entry inh: inactive; HCV inh: 11µM; Lassa entry inh: inactive

Results for COc1ccc([N+](=O)[O-])cc1/C=N/Nc1nc(N2CCCCC2)nc(N2CCCCC2)n1 ?
VACV mCherry inh: inactive; Vaccinia Venus: inactive; FMDV inh: inconclusive; MARV entry inh: inactive; HCV inh: 20µM; Lassa entry inh: inactive
